Where “and” joins values, the source holds several entries; their conditions need not be identical. Identical values can stand only once. The panel holds about 83,000 compounds, 20% with a hit somewhere; the sample as a whole holds those more often.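 Percent growth is the endpoint: 0 to 100 indicates growth inhibition (40 means 60% inhibition), 0 means no net growth, and negative values indicate cell death.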 Calls of active or inactive are those of the source. The calls were made as follows: active = growth percent below 10; inactive = the rest.
Assays:
Assay in all cases: NCI-60 one-dose screen, 48 h (100 = growth as untreated, 0 = no growth, -100 = all killed)
RPMI-8226 leukemia = tested on: RPMI-8226 leukemia
OVCAR-8 ovarian = tested on: OVCAR-8 ovarian
OVCAR-5 ovarian = tested on: OVCAR-5 ovarian
OVCAR-4 ovarian = tested on: OVCAR-4 ovarian
SK-OV-3 ovarian = tested on: SK-OV-3 ovarian
IGROV1 ovarian = tested on: IGROV1 ovarian
HS 578T breast = tested on: HS 578T breast
NCI/ADR-RES ovarian = tested on: NCI/ADR-RES ovarian
T-47D breast = tested on: T-47D breast
BT-549 breast = tested on: BT-549 breast
MDA-MB-435 melanoma = tested on: MDA-MB-435 melanoma
SW-620 colon = tested on: SW-620 colon
MCF7 breast = tested on: MCF7 breast
HCT-116 colon = tested on: HCT-116 colon
HCC-2998 colon = tested on: HCC-2998 colon
KM12 colon = tested on: KM12 colon
OVCAR-3 ovarian = conditions: 10 µM

Measured: growth

O=[N+]([O-])c1cc(S(=O)(=O)Nc2ccccc2)ccc1Cl
inactive: RPMI-8226 leukemia; 10 µM 88.4% | OVCAR-8 ovarian; 10 µM 91.5% | OVCAR-5 ovarian; 10 µM 101% | OVCAR-4 ovarian; 10 µM 97% | SK-OV-3 ovarian; 10 µM 96.3% | IGROV1 ovarian; 10 µM 96.1% | HS 578T breast; 10 µM 101% | NCI/ADR-RES ovarian; 10 µM 99.6% | T-47D breast; 10 µM 69.6% | BT-549 breast; 10 µM 92.5% | MDA-MB-435 melanoma; 10 µM 98.6% | SW-620 colon; 10 µM 105% | MCF7 breast; 10 µM 84% | HCT-116 colon; 10 µM 92.1% | HCC-2998 colon; 10 µM 90% | KM12 colon; 10 µM 98.5%

N#CC(=C1C=CC(=NO)C=C1)c1ccccc1
inactive: OVCAR-4 ovarian; 10 µM 14.4% | SK-OV-3 ovarian; 10 µM 37.8% | IGROV1 ovarian; 10 µM 24.5% | HCC-2998 colon; 10 µM 90.6%
active: RPMI-8226 leukemia; 10 µM -13% | OVCAR-8 ovarian; 10 µM 2.63% | OVCAR-5 ovarian; 10 µM -10.1% | HS 578T breast; 10 µM -18.3% | NCI/ADR-RES ovarian; 10 µM -37.2% | T-47D breast; 10 µM -8.58% | BT-549 breast; 10 µM -7.31% | MDA-MB-435 melanoma; 10 µM -20.7% | SW-620 colon; 10 µM 1.65% | MCF7 breast; 10 µM 8.32% | HCT-116 colon; 10 µM -47.8% | KM12 colon; 10 µM -57%

Cn1ncc2cc3c(Nc4ccc(Cl)cc4)cccc3nc21
inactive: RPMI-8226 leukemia; 10 µM 79% | OVCAR-8 ovarian; 10 µM 89.8% | OVCAR-5 ovarian; 10 µM 109% | OVCAR-4 ovarian; 10 µM 88.2% | SK-OV-3 ovarian; 10 µM 94.7% | IGROV1 ovarian; 10 µM 95.8% | HS 578T breast; 10 µM 89% | NCI/ADR-RES ovarian; 10 µM 89.1% | T-47D breast; 10 µM 77.2% | BT-549 breast; 10 µM 97.4% | MDA-MB-435 melanoma; 10 µM 100% | SW-620 colon; 10 µM 97.5% | MCF7 breast; 10 µM 86.8% | HCT-116 colon; 10 µM 85.6% | HCC-2998 colon; 10 µM 110% | KM12 colon; 10 µM 90.8%

N#C/C(=C/N1C(=O)/C(=C/c2ccc([N+](=O)[O-])cc2)SC1=S)c1nc2ccccc2s1
inactive: RPMI-8226 leukemia; 10 µM 67.4% | OVCAR-8 ovarian; 10 µM 88.4% | OVCAR-5 ovarian; 10 µM 90.3% | OVCAR-4 ovarian; 10 µM 104% | SK-OV-3 ovarian; 10 µM 82.4% | IGROV1 ovarian; 10 µM 69.8% | HS 578T breast; 10 µM 90.4% | NCI/ADR-RES ovarian; 10 µM 92.3% | T-47D breast; 10 µM 53.6% | BT-549 breast; 10 µM 84% | MDA-MB-435 melanoma; 10 µM 99% | SW-620 colon; 10 µM 87.8% | MCF7 breast; 10 µM 60.7% | HCT-116 colon; 10 µM 85.9% | HCC-2998 colon; 10 µM 92.6% | KM12 colon; 10 µM 89.7%

CC(=O)O[C@H]1C(=O)[C@@]2(C)[C@H]([C@H](OC(=O)c3ccccc3)[C@]3(O)C[C@H](OC(=O)[C@H](O)[C@@H](NC(=O)c4ccccc4)c4ccccc4)C(C)=C1C3(C)C)[C@]1(OC(C)=O)CO[C@@H]1C[C@@H]2O
inactive: RPMI-8226 leukemia; 2.5 µM 11.4% | OVCAR-8 ovarian; 5 µM 11.6% | OVCAR-8 ovarian; 10 µM 18.4% | OVCAR-5 ovarian; 0.01 µM 20.6% | OVCAR-5 ovarian; 5 µM 10.8% | OVCAR-5 ovarian; 10 µM 41.8% and 13.7% | OVCAR-4 ovarian; 0.01 µM 64.7% | OVCAR-4 ovarian; 2.5 µM 56.9% | OVCAR-4 ovarian; 5 µM 61.3% | SK-OV-3 ovarian; 0.01 µM 52% | SK-OV-3 ovarian; 2.5 µM 10.2% | SK-OV-3 ovarian; 5 µM 16.2% | SK-OV-3 ovarian; 10 µM 42.9% and 12.8% | IGROV1 ovarian; 0.01 µM 39% | IGROV1 ovarian; 2.5 µM 32.2% | IGROV1 ovarian; 5 µM 35.2% | NCI/ADR-RES ovarian; 0.01 µM 92.8% | NCI/ADR-RES ovarian; 2.5 µM 50.7% | NCI/ADR-RES ovarian; 5 µM 25.9% | T-47D breast; 0.01 µM 35.5% | T-47D breast; 2.5 µM 27.9% | T-47D breast; 5 µM 32.5% | T-47D breast; 10 µM 48.7% and 32.3% | SW-620 colon; 0.01 µM 24.4% | SW-620 colon; 2.5 µM 38.5% | SW-620 colon; 5 µM 50.3% | SW-620 colon; 10 µM 53.7% and 53.5% | MCF7 breast; 2.5 µM 14.3% | MCF7 breast; 5 µM 15.4% | MCF7 breast; 10 µM 15.4% and 15.3% | KM12 colon; 0.01 µM 10.6%
11.9% (inactive) and 8.9% (active): HCT-116 colon; 10 µM
-13% (active) and 57.6% (inactive): OVCAR-4 ovarian; 10 µM
2.94% (active) and 10.9% (inactive): KM12 colon; 10 µM
active: RPMI-8226 leukemia; 0.01 µM -10.5% | RPMI-8226 leukemia; 5 µM 1.39% | RPMI-8226 leukemia; 10 µM -42.3% and 8.81% | OVCAR-8 ovarian; 2.5 µM 4.98% | OVCAR-5 ovarian; 2.5 µM 9.17% | HS 578T breast; 0.01 µM -47.1% | HS 578T breast; 2.5 µM -18.5% | HS 578T breast; 5 µM -14.2% | HS 578T breast; 10 µM -14.9% and 2.62% | NCI/ADR-RES ovarian; 10 µM -0.311% and 9.92% | BT-549 breast; 0.01 µM -1.3% | BT-549 breast; 10 µM 6.6% | MDA-MB-435 melanoma; 0.01 µM -84.7% | MDA-MB-435 melanoma; 2.5 µM -41.9% | MDA-MB-435 melanoma; 5 µM -19.9% | MDA-MB-435 melanoma; 10 µM -4.97% and -14.7% | MCF7 breast; 0.01 µM 8.89% | HCT-116 colon; 0.01 µM 6.56% | HCT-116 colon; 2.5 µM 2.87% | HCT-116 colon; 5 µM 6.48% | HCC-2998 colon; 0.01 µM -65.6% | HCC-2998 colon; 2.5 µM -10.3% | HCC-2998 colon; 5 µM 0.255% | HCC-2998 colon; 10 µM -3.97% and -21.4% | KM12 colon; 2.5 µM 1.85% | KM12 colon; 5 µM 4.45%
-24.8% (active) and 39.1% (inactive): IGROV1 ovarian; 10 µM

COc1ccc(C(C#N)=C2C=CC(=NO)C=C2)cc1
inactive: RPMI-8226 leukemia; 10 µM 22% | OVCAR-8 ovarian; 10 µM 80.3% | OVCAR-5 ovarian; 10 µM 137% | OVCAR-4 ovarian; 10 µM 91.7% | SK-OV-3 ovarian; 10 µM 114% | IGROV1 ovarian; 10 µM 60.9% | OVCAR-3 ovarian 87.3% | HS 578T breast; 10 µM 99.6% | NCI/ADR-RES ovarian; 10 µM 94.8% | BT-549 breast; 10 µM 106% | MDA-MB-435 melanoma; 10 µM 23.2% | SW-620 colon; 10 µM 12.1% | MCF7 breast; 10 µM 14.1% | HCC-2998 colon; 10 µM 105%
active: T-47D breast; 10 µM 1.56% | HCT-116 colon; 10 µM -37.2% | KM12 colon; 10 µM -24.7%
